Test [1] has as its system XIP peptide (Xip251-270) binding. Kind of test: XIP fragment 251-270 binding compounds – biochemical, small-molecule microarray, fluorescence 635/667 nm, 0.1 µg/mL protein, primary screen (AID 1182). The conditions noted are these: fluorescent protein binding, 635 nm, higher = more signal, called active from +8 up or from −8 down.
The next test relates to XIP peptide (Xip251-270). Kind of test: compounds binding XIP fragment 251-270 – biochemical, small-molecule microarray, fluorescence 635/667 nm, 0.5 µg/mL protein, primary screen (AID 1183). The note with it: fluorescence 635 nm, higher = more signal.
Test [2] is described as follows: blood-stage malaria parasite viability loss – strain 3D7, DAPI fluorescence, 100 nL, primary screen (AID 1184).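 Further: parasites grown inside human red blood cells in medium with human serum.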 The conditions noted are these: P. falciparum 3D7 growth, 3 d, higher = more signal.
Test [3] concerns the target Homeobox protein Hox-A13 (Mus musculus) (UniProt Q62424). Kind of test: disruptors of Hoxa13 oligonucleotide interaction – biochemical, fluorescence polarization, labeled oligonucleotide, primary screen (AID 1185). The conditions noted are these: Hoxa13:DNA binding, 15 min, higher = more signal, called active from +8 up or from −8 down. A general note: In fluorescence polarisation assays a small probe gives low polarisation when free and higher when bound to something large.

The nature of test [4]: blockers of DNA damage checkpoint Chk1 activation – imaging, HeLa, hydroxyurea, phospho-Chk1 antibody, percent positive cells, primary screen (AID 1186). The note with it: hydroxyurea-induced phospho-Chk1 immunofluorescence imaging, higher = more signal.
The nature of test [5]: blockers of DNA damage checkpoint Chk1 activation – imaging, HeLa, hydroxyurea, phospho-Chk1 nuclear intensity, primary screen (AID 1187). The note with it: hydroxyurea-induced phospho-Chk1 immunofluorescence imaging, higher = more signal.

The source made the active and inactive calls. Unless noted, how the calls were made is not given here.

Homeobox protein Hox-A13 (Mus musculus), sequence (Q62424 whole entry, looked up): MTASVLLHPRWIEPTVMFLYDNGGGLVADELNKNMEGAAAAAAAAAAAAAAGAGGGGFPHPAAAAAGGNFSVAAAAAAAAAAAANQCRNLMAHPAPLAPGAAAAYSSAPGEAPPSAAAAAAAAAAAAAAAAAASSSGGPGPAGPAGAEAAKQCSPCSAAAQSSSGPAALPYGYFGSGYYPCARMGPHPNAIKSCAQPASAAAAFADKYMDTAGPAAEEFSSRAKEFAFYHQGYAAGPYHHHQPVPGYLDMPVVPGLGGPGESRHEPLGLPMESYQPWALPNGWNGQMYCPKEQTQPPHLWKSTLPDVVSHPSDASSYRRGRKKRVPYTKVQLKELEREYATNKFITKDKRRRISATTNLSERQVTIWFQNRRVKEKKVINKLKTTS

As for `CS(=O)(=O)CCOC(=O)C1=CC(CCCO)=CC(C2CC2)N(Cc2cccc(OC(F)(F)F)c2)C=C1C(=O)OCCS(C)(=O)=O` (configuration not stated), the composite z-score in test [1] was 0.892 (inactive); with XIP peptide (Xip251-270), -0.221. In addition, the z-score in test [2] is -2.11; in test [3] it was -6.49 (inactive); in test [4] it was -0.002 (inactive); in test [5], -0.36 (inactive).

On to `CN(C)C(=O)[C@@]1(CCC(=O)OC(C)(C)C)N=C(c2ccc(OCCCO)cc2)O[C@H]1c1ccccc1CN=[N+]=[N-]`, for which the results for the composite z-score (in test [1]; in the test with XIP peptide (Xip251-270)) were 1.14 (inactive) and 0.316, respectively. The z-score in test [2] is -2.32; in test [3] it was -5.91 (inactive); in test [4], 0.234 (inactive); in test [5], 0.422 (inactive).

Take `CCOC(=O)C=Cc1ccccc1O`: the composite z-score in test [1] is 1.39 (inactive); in the test on XIP peptide (Xip251-270) it was 0.322. The z-score in test [2] was -1.39; in test [3], -0.772 (inactive); in test [4] it was -0.312 (inactive); in test [5], -0.678 (inactive).

In the case of `[N-]=[N+]=NCc1ccccc1C[C@]1(C(=O)N2CCOCC2)COC(c2ccc(OCCCO)cc2)=N1`, the values for the composite z-score (in test [1]; in the test on XIP peptide (Xip251-270)) were 0.15 (inactive) and 0.711, respectively. The z-score in test [2] is -2.2; in test [3] it was -4.87 (inactive); in test [4], -0.677 (inactive); in test [5] it was -0.718 (inactive).

For `O=C1C2C=CC(C(O)C=Cc3ccc([N+](=O)[O-])cc3)N(Nc3ccccc3)C2C(=O)N1c1ccccc1` (configuration not stated), the composite z-score was -0.375 (inactive) in test [1] and 0.596 in the test with XIP peptide (Xip251-270). Moreover, the z-score in test [2] was -0.054; in test [3] it was -4.58 (inactive); in test [4] it was -0.744 (inactive); in test [5], -0.913 (inactive).

For `C=CC[C@H](OC(=O)Nc1ccc(SC)cc1)c1ccc(OCCO)cc1`, the figures for the composite z-score (in test [1]; with XIP peptide (Xip251-270)) were 1.07 (inactive) and -0.141, respectively. Further, the z-score in test [2] is 0.749; in test [3] it was -6.15 (inactive); in test [4], 0.108 (inactive); in test [5], 1.03 (inactive).

With `COCC1C2CC[C@H]3C(OCc4ccc(OC)cc4)OC[C@]4(C)[C@H]3C2=C(CN4C(=O)OC(C)(C)C)[C@H](C)C1COC` (some centres not stated), the composite z-score was -0.272 (inactive) in test [1] and 0.682 with XIP peptide (Xip251-270). Also, the z-score is -0.821 in test [2], -4.09 (inactive) in test [3], -0.615 (inactive) in test [4] and -0.719 (inactive) in test [5].

With `COC(=O)C1=CC(CCCO)=CC(c2ccc(CN3CCCC3)cc2)N(Cc2cc3c(cc2Br)OCO3)C=C1C(=O)OC` (configuration not stated), the results for the composite z-score (in test [1]; in the test with XIP peptide (Xip251-270)) were 2.27 (inactive) and 0.727, respectively. In addition, the z-score was -1.41 in test [2], -3.44 (inactive) in test [3], 0.119 (inactive) in test [4] and 0.656 (inactive) in test [5].

`CCN(CC)c1ccc(N2CC=CC34O[C@@H]5/C=C\CCC(C)OC(=O)C5[C@H]3C(=O)N(C(C)CO)[C@@H]4C2=O)cc1` (some centres not stated): the composite z-score is -0.187 (inactive) in test [1] and 0.56 in the test with XIP peptide (Xip251-270). The z-score is 0.2 in test [2], -5.38 (inactive) in test [3], -0.713 (inactive) in test [4] and -0.257 (inactive) in test [5].

Turning to `O=C(O)[C@H]1C[C@H]2C(=O)N[C@@H](Cc3ccccc3)C(=O)N2[C@H]1c1cccc(OCCO)c1`, the composite z-score in test [1] is -0.0627 (inactive); in the test with XIP peptide (Xip251-270) it was 0.152. Moreover, the z-score is -0.74 in test [2], -1.74 (inactive) in test [3], 0.464 (inactive) in test [4] and 0.48 (inactive) in test [5].

Regarding `COC(=O)C1N=C(c2ccc(OCCCO)cc2)N(c2ccccc2)O1` (configuration not stated), the composite z-score in test [1] is 2.4 (inactive); in the test with XIP peptide (Xip251-270) it was 0.864. For the same compound, the z-score is 0.704 in test [2], -3.85 (inactive) in test [3], -0.729 (inactive) in test [4] and -0.63 (inactive) in test [5].

Turning to `CO[C@H]1O[C@H](CO)[C@@H](OC(=O)Nc2ccc(C#N)cc2)[C@@H]2OC(=O)[C@H](Cc3cccc(Br)c3)C/C=C/C[C@@H](Cc3cccc(Br)c3)C(=O)O[C@@H]12`, the composite z-score was 0.685 (inactive) in test [1] and 0.254 in the test on XIP peptide (Xip251-270). Besides, the z-score in test [2] is -1.47; in test [3] it was 1.1 (inactive); in test [4], -0.353 (inactive); in test [5], -0.388 (inactive).

With `COCCOC(=O)N1C(=O)[C@@]2(c3cc(C#CCCO)ccc31)[C@H](C(=O)N1CCCCCCC1)[C@H]1C(=O)O[C@H](c3ccccc3)[C@H](c3ccccc3)N1[C@@H]2c1ccccc1OCCO`, the values for the composite z-score (in test [1]; in the test with XIP peptide (Xip251-270)) were 0.867 (inactive) and 0.6, respectively. Also, the z-score in test [2] is -2.18; in test [3], 3.5 (inactive); in test [4], 0.204 (inactive); in test [5], 0.606 (inactive).

`COCCOC(=O)N1C(=O)[C@@]2(c3cc(C#CCCO)ccc31)[C@H](C(N)=O)[C@H]1C(=O)O[C@H](c3ccccc3)[C@H](c3ccccc3)N1[C@@H]2c1ccc(OCCO)cc1`: the composite z-score in test [1] is 1.56 (inactive); in the test with XIP peptide (Xip251-270), 0.769. Besides, the z-score is -0.624 in test [2], -1.24 (inactive) in test [3], 0.0923 (inactive) in test [4] and -0.0574 (inactive) in test [5].

On to `C=CCN1C(=O)[C@]2(O[C@H](CCO)[C@@H]([Si](C)(C)c3ccc(OC)cc3)[C@@H]2C)c2cc(NC(=O)c3ccc(OC)cc3)ccc21`, for which the composite z-score is -0.129 (inactive) in test [1] and 0.456 in the test with XIP peptide (Xip251-270). In addition, the z-score is -2.64 in test [2], -5.32 (inactive) in test [3], -0.97 (inactive) in test [4] and -0.881 (inactive) in test [5].

In the case of `NC(=O)N1C(=O)C2C(C1=O)C1C=C(CCCO)C2C(C2CC2)N1Cc1cccc(OC(F)(F)F)c1` (configuration not stated), the composite z-score in test [1] is 0.198 (inactive); in the test on XIP peptide (Xip251-270), -0.341. Further, the z-score in test [2] is 1.17; in test [3], -8.76 (active); in test [4], 0.791 (inactive); in test [5], 0.384 (inactive).

Consider `O=C(CS)NCCCCCNC(=O)[C@@H]1C[C@@H]2C(=O)N[C@@H](Cc3ccccc3)C(=O)N2[C@@H]1c1cccc(OCCO)c1`, for which the composite z-score was 0.74 (inactive) in test [1] and 0.77 with XIP peptide (Xip251-270). The z-score in test [2] is -0.0054; in test [3] it was -2.89 (inactive); in test [4] it was 0.341 (inactive); in test [5] it was 0.581 (inactive).

With `Cc1cccc([C@H]2C[C@H]3C(Br)=C[C@@H]2C(=O)[C@]32CO2)c1`, the composite z-score in test [1] is -0.409 (inactive); in the test with XIP peptide (Xip251-270) it was -0.848. Also, the z-score in test [2] is -0.528; in test [3], -1.65 (inactive); in test [4], 0.139 (inactive); in test [5], -0.0027 (inactive).

With `CCCNC(=O)[C@@]1(C)c2ccccc2C(=O)N(Cc2ccccc2)[C@H]1c1ccc(CO)cc1`, the composite z-score is 0.952 (inactive) in test [1] and 0.355 with XIP peptide (Xip251-270). The z-score in test [2] is -0.804; in test [3] it was -1.91 (inactive); in test [4], -0.558 (inactive); in test [5] it was -0.579 (inactive).

`COCC(=C=CC[C@@H](O)c1ccc(OCCO)cc1)CCO`: the results for the composite z-score (in test [1]; with XIP peptide (Xip251-270)) were 0.474 (inactive) and 0.429, respectively. Further, the z-score is -1.46 in test [2], -3.22 (inactive) in test [3], -0.321 (inactive) in test [4] and 0.301 (inactive) in test [5].

Take `CC(C)C(CO)N1C(=O)[C@@H]2[C@H]3C(=O)OCC=C[C@H]3OC23C=CCN(C(C)(C)C)C(=O)[C@@H]13` (some centres not stated): the composite z-score is 0.0887 (inactive) in test [1] and 0.37 in the test with XIP peptide (Xip251-270). The z-score in test [2] was -0.217; in test [3] it was -4.25 (inactive); in test [4], 0.337 (inactive); in test [5] it was -0.418 (inactive).

In the case of `[N-]=[N+]=NCc1ccccc1[C@@H]1OC(c2ccc(OCCCO)cc2)=N[C@]1(Cc1ccccc1N=[N+]=[N-])C(=O)N1CCCCC1`, the composite z-score in test [1] is 0.111 (inactive); with XIP peptide (Xip251-270), 0.724. In addition, the z-score was -2.16 in test [2], -1.44 (inactive) in test [3], -0.234 (inactive) in test [4] and -0.0332 (inactive) in test [5].

Source of the values: PubChem BioAssay.
